# Laboratory results taken from PubChem BioAssay (EPA / NIEHS).
# Records with an inconclusive call do not appear. Calls of active or inactive are those of the source. Rule for the calls, unless noted: active = hit-call score of the fitted dose curve at least 0.9, where 1 is the maximum; inconclusive = response in the unintended direction; inactive = score below 0.9.
# Key:
# [1] = molecular target: Retinoic acid receptor RXR-alpha (Homo sapiens) (UniProt P19793); assay: ATG_RXRa_TRANS: Attagene TRANS-FACTORIAL HepG2 Assay for human Retinoid X Receptor alpha (RXRa) (AID 2283012)
# Retinoic acid receptor RXR-alpha (Homo sapiens), sequence (P19793 whole entry, looked up, the tested form may be a part): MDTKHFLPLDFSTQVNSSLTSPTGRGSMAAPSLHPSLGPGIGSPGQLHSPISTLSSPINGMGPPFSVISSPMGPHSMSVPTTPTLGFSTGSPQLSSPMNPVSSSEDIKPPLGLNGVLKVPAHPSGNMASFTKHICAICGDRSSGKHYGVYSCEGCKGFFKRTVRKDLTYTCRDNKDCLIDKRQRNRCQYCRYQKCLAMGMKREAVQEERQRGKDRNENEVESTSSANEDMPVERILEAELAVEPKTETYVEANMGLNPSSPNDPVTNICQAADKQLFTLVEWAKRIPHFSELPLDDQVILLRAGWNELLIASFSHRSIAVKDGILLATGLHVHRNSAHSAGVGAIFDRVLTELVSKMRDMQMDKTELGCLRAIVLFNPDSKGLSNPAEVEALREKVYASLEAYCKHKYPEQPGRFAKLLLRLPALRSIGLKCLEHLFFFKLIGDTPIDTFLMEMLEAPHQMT
# How it was run: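 Transient transfection of human HepG2 with multiple GAL4-UAS reporter constructs; 24 h compound exposure; total RNA isolated, reverse-transcribed, PCR-amplified, 6-FAM labelled, HpaI-cut, resolved by capillary electrophoresis. Positive-direction fit versus DMSO.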
# [2] = molecular target: human Retinoid X Receptor beta (RXRb), RXRB (gene 6257) (UniProt P28702); assay: ATG_RXRb_TRANS: Attagene TRANS-FACTORIAL HepG2 Assay for human Retinoid X Receptor beta (RXRb) (AID 2283013)
# human Retinoid X Receptor beta (RXRb), RXRB (gene 6257), sequence (P28702 whole entry, looked up, the tested form may be a part): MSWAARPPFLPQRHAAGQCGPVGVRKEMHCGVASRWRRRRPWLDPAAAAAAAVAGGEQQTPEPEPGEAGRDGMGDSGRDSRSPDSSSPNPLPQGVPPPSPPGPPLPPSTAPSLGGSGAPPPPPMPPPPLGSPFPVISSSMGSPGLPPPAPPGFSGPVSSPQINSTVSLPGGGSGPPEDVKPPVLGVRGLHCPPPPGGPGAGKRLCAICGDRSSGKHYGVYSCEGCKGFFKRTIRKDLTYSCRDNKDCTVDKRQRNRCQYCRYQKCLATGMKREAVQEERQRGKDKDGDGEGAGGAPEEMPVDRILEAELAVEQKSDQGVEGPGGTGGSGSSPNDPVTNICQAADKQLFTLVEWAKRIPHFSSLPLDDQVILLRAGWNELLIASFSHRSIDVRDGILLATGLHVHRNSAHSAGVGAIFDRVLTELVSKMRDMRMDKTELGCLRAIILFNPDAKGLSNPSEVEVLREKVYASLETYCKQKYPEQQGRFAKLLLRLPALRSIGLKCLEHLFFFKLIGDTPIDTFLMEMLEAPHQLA
# How it was run: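 Transfect HepG2 with GAL4-UAS multi-reporter constructs (chimeric NR-Gal4, TRANS format); dose compound 24 h; isolate RNA, RT-PCR, FAM primer extension, HpaI digest; quantify by capillary electrophoresis; positive direction vs DMSO.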
# [3] = molecular target: human Thyroid Receptor alpha (THRa1), THRA (gene 7067) (UniProt P10827); assay: ATG_THRa1_TRANS: Attagene TRANS-FACTORIAL HepG2 Assay for human Thyroid Receptor alpha (THRa1) (AID 2283014)
# human Thyroid Receptor alpha (THRa1), THRA (gene 7067), sequence (P10827 whole entry, looked up, the tested form may be a part): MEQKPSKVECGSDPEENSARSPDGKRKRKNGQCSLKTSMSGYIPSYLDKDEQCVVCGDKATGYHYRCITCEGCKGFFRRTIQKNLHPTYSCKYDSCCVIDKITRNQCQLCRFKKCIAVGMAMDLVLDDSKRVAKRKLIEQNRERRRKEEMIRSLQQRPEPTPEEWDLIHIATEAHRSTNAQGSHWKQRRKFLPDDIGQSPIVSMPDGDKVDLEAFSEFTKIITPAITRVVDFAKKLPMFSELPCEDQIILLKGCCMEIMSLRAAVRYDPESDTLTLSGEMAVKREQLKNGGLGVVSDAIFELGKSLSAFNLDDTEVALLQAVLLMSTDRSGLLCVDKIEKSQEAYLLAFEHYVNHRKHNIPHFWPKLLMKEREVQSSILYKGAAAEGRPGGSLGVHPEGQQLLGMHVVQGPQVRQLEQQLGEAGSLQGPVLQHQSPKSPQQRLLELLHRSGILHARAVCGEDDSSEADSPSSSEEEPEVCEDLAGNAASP
# How it was run: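 Transient HepG2 transfection, NR-Gal4 chimera driving GAL4-UAS reporters; 24 h compound exposure; total RNA, oligo(dT) RT, PCR, fluorescent primer extension, capillary electrophoresis. Upward direction vs DMSO control.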
# [4] = read-out: E-selectin (Homo sapiens) (UniProt P16581); assay: BSK_3C_Eselectin: BioMAP Diversity Plus: 3C Assay for Eselectin Biomarker Activity (AID 2283015; active = hit-call score of the fitted dose curve at least 0.9, where 1 is the maximum; inactive = score below 0.9;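 for outcome: cell surface E-selectin protein quantified by ELISA 24 h after dosing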); conditions: primary human endothelial cells (HUVEC); actives raise or lower the signal
# How it was run: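 HUVEC, 3C stimulation; compound exposure 24 h; E-selectin by ELISA; gain- or loss-of-signal fitted bidirectionally vs DMSO baseline.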
# [5] = read-out: Interleukin-1 alpha (IL1a), IL1A (gene 3552); assay: BSK_BE3C_IL1a: BioMAP Diversity Plus: BE3C Assay for Interleukin-1 alpha (IL1a) Biomarker Activity (AID 2283016; active = hit-call score of the fitted dose curve at least 0.9, where 1 is the maximum; inactive = score below 0.9); conditions: primary human bronchial epithelial cells; actives raise or lower the signal
# How it was run: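 BE3C primary human bronchial epithelium; cpd 24 h; IL-1a by ELISA; bidirectional fit vs DMSO; parallel SRB (0.1% SRB, 10% TCA fix, 560 nm) for cytotoxicity.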
# [6] = read-out: Monocyte Chemoattractant Protein-1 (MCP1), CCL2 (gene 6347); assay: BSK_3C_MCP1: BioMAP Diversity Plus: 3C Assay for Monocyte Chemoattractant Protein-1 (MCP1) Biomarker Activity (AID 2283017; active = hit-call score of the fitted dose curve at least 0.9, where 1 is the maximum; inactive = score below 0.9); conditions: primary human endothelial cells (HUVEC); actives raise or lower the signal
# How it was run: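 HUVEC, 3C system; 24 h chemical exposure; MCP-1 by ELISA; bidirectional curve fit vs DMSO baseline.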
# [7] = read-out: Monocyte Chemoattractant Protein-1 (MCP1), CCL2 (gene 6347); assay: BSK_4H_MCP1: BioMAP Diversity Plus: 4H Assay for Monocyte Chemoattractant Protein-1 (MCP1) Biomarker Activity (AID 2283018; active = hit-call score of the fitted dose curve at least 0.9, where 1 is the maximum; inactive = score below 0.9); conditions: primary human endothelial cells (HUVEC); actives raise or lower the signal
# How it was run: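 ELISA read-out of MCP-1 from human vascular endothelial primary cells taken at 24 hours after compound exposure. Activity was fitted in both directions relative to DMSO, which served as negative control.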
# [8] = read-out: Human Leukocyte Antigen - DR isotype (HLADR), HLA-DRA (gene 3122); assay: BSK_3C_HLADR: BioMAP Diversity Plus: 3C Assay for Human Leukocyte Antigen - DR isotype (HLADR) Biomarker Activity (AID 2283019; active = hit-call score of the fitted dose curve at least 0.9, where 1 is the maximum; inactive = score below 0.9;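 for outcome: ELISA of cell-surface HLA-DR on HUVEC 24 h after dosing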); conditions: primary human endothelial cells (HUVEC); actives raise or lower the signal
# How it was run: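 HUVEC, 3C stimulation, 24 h post-dose; HLA-DR by ELISA; bidirectional curve fit vs DMSO baseline; gain or loss of signal scored.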
# [9] = read-out: Interleukin-8 (IL8), CXCL8 (gene 3576); assay: BSK_3C_IL8: BioMAP Diversity Plus: 3C Assay for Interleukin-8 (IL8) Biomarker Activity (AID 2283020; active = hit-call score of the fitted dose curve at least 0.9, where 1 is the maximum; inactive = score below 0.9); conditions: primary human endothelial cells (HUVEC); actives raise or lower the signal
# How it was run: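 ELISA read-out of IL-8 from human umbilical vein endothelium, measured 24 h after chemical dosing. Activity is expressed relative to DMSO negative control, with both increases and decreases fitted.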
# E-selectin (Homo sapiens), sequence (P16581 whole entry, looked up): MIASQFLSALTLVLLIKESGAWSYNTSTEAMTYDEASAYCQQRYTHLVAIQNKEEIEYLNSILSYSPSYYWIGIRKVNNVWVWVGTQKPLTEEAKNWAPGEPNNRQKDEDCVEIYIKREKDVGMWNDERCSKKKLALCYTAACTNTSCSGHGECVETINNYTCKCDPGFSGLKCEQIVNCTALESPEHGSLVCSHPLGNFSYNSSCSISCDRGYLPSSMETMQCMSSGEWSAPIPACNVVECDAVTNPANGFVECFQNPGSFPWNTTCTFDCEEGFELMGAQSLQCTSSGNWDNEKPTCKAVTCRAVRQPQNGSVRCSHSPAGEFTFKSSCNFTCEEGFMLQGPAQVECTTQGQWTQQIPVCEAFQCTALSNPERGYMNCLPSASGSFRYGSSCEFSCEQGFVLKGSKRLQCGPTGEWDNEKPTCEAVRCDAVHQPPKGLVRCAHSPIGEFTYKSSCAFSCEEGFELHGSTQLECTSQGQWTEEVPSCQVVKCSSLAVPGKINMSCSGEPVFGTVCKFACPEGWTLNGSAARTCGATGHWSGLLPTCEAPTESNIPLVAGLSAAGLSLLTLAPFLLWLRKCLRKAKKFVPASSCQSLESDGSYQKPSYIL
compound,measurement,setting,value
CCCCCCCCSCCO,outcome,[1],inactive
same,outcome,[2],inactive
CCCCCCCCCCCC(=O)OC[C@@H](O)[C@H]1OC[C@H](O)[C@H]1O,outcome,[1],inactive
same,outcome,[2],inactive
CC(C)(CO)[C@@H](O)C(=O)NCCC(=O)O,outcome,[1],inactive
same,outcome,[2],inactive
same,outcome,[3],inactive
C=CC(=O)OCCCC,outcome,[1],inactive
same,outcome,[2],inactive
CCOC(=O)CN,outcome,[1],inactive
same,outcome,[2],inactive
O=C1CCCC=CCCCCCCCCCC1,AC50,[1],24.4 µM (active)
same,AC50,[2],12.1 µM (active)
COC(=O)Nc1ccc(Cl)c(Cl)c1,outcome,[1],inactive
same,AC50,[2],45.1 µM (active)
same,outcome,[3],inactive
Nc1ccccc1[N+](=O)[O-],outcome,[1],inactive
same,outcome,[2],inactive
same,outcome,[3],inactive
CN(C)CCOc1ccc(/C(=C(/CCCl)c2ccccc2)c2ccccc2)cc1,outcome,[1],inactive
same,outcome,[2],inactive
same,outcome,[3],inactive
CCC(=O)O[C@@H]1C[C@H]2CC[C@]1(C)C2(C)C,outcome,[1],inactive
same,outcome,[2],inactive
COc1ccc(N)c([N+](=O)[O-])c1,outcome,[1],inactive
same,outcome,[2],inactive
CC1(C)C(=O)N(Cl)C(=O)N1Br,outcome,[1],inactive
same,outcome,[2],inactive
same,outcome,[3],inactive
Cc1cc(C)nc(NS(=O)(=O)c2ccc(N)cc2)n1,outcome,[1],inactive
same,outcome,[2],inactive
CCCCCCCCc1ccc(S(=O)(=O)O)cc1,outcome,[1],inactive
same,outcome,[2],inactive
CC(C)=CCCC(C)CCOC=O (stereo unspecified),outcome,[1],inactive
same,outcome,[2],inactive
same,outcome,[3],inactive
Nc1c(S(=O)(=O)O)cc(Br)c2c1C(=O)c1ccccc1C2=O,outcome,[1],inactive
same,outcome,[2],inactive
same,outcome,[3],inactive
OCc1cccc(Oc2ccccc2)c1,outcome,[1],inactive
same,AC50,[2],100 µM (active)
same,outcome,[3],inactive
O=C(Nc1ccc([N+](=O)[O-])cc1)Nc1ccc([N+](=O)[O-])cc1 (tested in a mixture with another compound),outcome,[1],inactive
same,outcome,[2],inactive
CC=Cc1ccc(OC)c(OC)c1,outcome,[1],inactive
same,outcome,[2],inactive
CCc1cc(Cc2cc(CC)cc(C(C)(C)C)c2O)c(O)c(C(C)(C)C)c1,outcome,[1],inactive
same,AC50,[2],5.71 µM (active)
same,outcome,[3],inactive
Nc1ccc(N)c2c1C(=O)c1ccccc1C2=O,outcome,[1],inactive
same,outcome,[2],inactive
Cc1cccc(Nc2ccccc2)c1,AC50,[2],28 µM (active)
C=COCCOCCOC=C,outcome,[2],inactive
CCCCCCCCCCCCS(=O)(=O)Cl,outcome,[2],inactive
CCCCCCCCCCCCN1CCCCCC1=O,outcome,[2],inactive
same,outcome,[3],inactive
C#CC(C)N(C)C(=O)Nc1ccc(Cl)cc1 (stereo unspecified),outcome,[2],inactive
COc1ccc(CCN2CCC(Nc3nc4ccccc4n3Cc3ccc(F)cc3)CC2)cc1,outcome,[1],inactive
same,outcome,[3],inactive
same,AC50,[4],5 µM (active)
same,outcome,[5],inactive
same,AC50,[6],3.54 µM (active)
same,AC50,[7],0.992 µM (active)
same,AC50,[8],6.77 µM (active)
same,AC50,[9],2.66 µM (active)
CC(=O)O[C@H]1C[C@@H]2CC[C@@]1(C)C2(C)C,outcome,[2],inactive
CSc1c(Cl)c(Cl)c(Cl)c(Cl)c1Cl,AC50,[2],2.96 µM (active)
CCOC(=O)[C@@H](C)Oc1ccc(Oc2nc3ccc(Cl)cc3o2)cc1,outcome,[2],inactive
same,outcome,[3],inactive
C=C[Si]1(C)O[Si](C)(C=C)O[Si](C)(C=C)O[Si](C)(C=C)O1 (stereo unspecified),AC50,[2],8 µM (active)
Nc1c(Cl)cc(Cl)cc1[N+](=O)[O-],outcome,[2],inactive
same,outcome,[3],inactive
CCCC(O)C(O)CO (stereo unspecified),outcome,[1],inactive
same,outcome,[3],inactive
CCCCCCOC(=O)CCC,outcome,[2],inactive
Nc1ccc(NCCO)c([N+](=O)[O-])c1,AC50,[2],18.1 µM (active)
same,outcome,[3],inactive
CCCOCCO,outcome,[2],inactive
same,outcome,[3],inactive
CN(C)C(=O)Nc1ccc(Oc2ccc(Cl)cc2)cc1,outcome,[1],inactive
same,outcome,[3],inactive
same,AC50,[4],20 µM (active)
same,AC50,[5],3.97 µM (active)
same,AC50,[6],3.97 µM (active)
same,AC50,[7],12.1 µM (active)
same,outcome,[8],inactive
same,outcome,[9],inactive
CCCC(C)=O,outcome,[2],inactive
same,outcome,[3],inactive
CC(C)C[C@H](NC(=O)OCC1c2ccccc2-c2ccccc21)C(=O)O,outcome,[2],inactive
CC(C)(N=C=O)c1cccc(C(C)(C)N=C=O)c1,outcome,[1],inactive
same,outcome,[4],inactive
same,outcome,[5],inactive
same,outcome,[6],inactive
same,outcome,[7],inactive
same,outcome,[8],inactive
same,outcome,[9],inactive
C[C@H]1C[C@@H](O)CC(C)(C)C1,outcome,[1],inactive
same,outcome,[3],inactive
c1ccc2[nH]cnc2c1,outcome,[1],inactive
same,outcome,[3],inactive
CN(C)c1cccc(O)c1,outcome,[2],inactive
CCCCCCCC/C=C\CCCCCCCC(=O)OCC,outcome,[2],inactive
CCCCCCCCCCCC(=O)OCC(O)CO (stereo unspecified),AC50,[2],100 µM (active)
CC(C)CCCCCCc1ccc(OCCOCCO)cc1,outcome,[2],inactive
CC(C)(C)CC(C)(C)c1ccc(OCCOCC[N+](C)(C)Cc2ccccc2)cc1,outcome,[1],inactive
same,outcome,[3],inactive
same,AC50,[4],6.62 µM (active)
same,AC50,[5],7.26 µM (active)
same,AC50,[6],5 µM (active)
same,AC50,[7],3.9 µM (active)
same,AC50,[8],5 µM (active)
same,AC50,[9],5 µM (active)
Clc1cc(Cl)c(-c2c(Cl)c(Cl)cc(Cl)c2Cl)cc1Cl,outcome,[1],inactive
same,AC50,[4],13.8 µM (active)
same,AC50,[5],1.98 µM (active)
same,AC50,[6],16 µM (active)
same,AC50,[7],8.9 µM (active)
same,AC50,[8],15.2 µM (active)
same,AC50,[9],1.98 µM (active)
C=C(C)CNCC,outcome,[2],inactive
same,outcome,[3],inactive
CC(=O)NCCO,outcome,[2],inactive
O=C1c2ccccc2C(=O)c2c(O)ccc(O)c21,outcome,[1],inactive
same,outcome,[3],inactive
same,outcome,[4],inactive
same,outcome,[5],inactive
same,outcome,[6],inactive
same,outcome,[7],inactive
same,AC50,[8],8.08 µM (active)
same,AC50,[9],2.12 µM (active)
